# Values joined by “and” are separate entries in the source; they are usually repeats but may differ in a detail not shown here. Identical values can stand only once. Records with an inconclusive call do not appear. Active and inactive are the calls of the source. The call rests on the fitted dose curve; in most records, active means well fitted inhibition curve with a large enough effect; inconclusive means small, poorly fitted or top-dose-only effect; inactive means flat fitted curve, though single readings scatter.
# Target: Luciferin 4-monooxygenase (Photinus pyralis) (UniProt P08659)
# Sequence (P08659 whole entry, looked up, canonical isoform): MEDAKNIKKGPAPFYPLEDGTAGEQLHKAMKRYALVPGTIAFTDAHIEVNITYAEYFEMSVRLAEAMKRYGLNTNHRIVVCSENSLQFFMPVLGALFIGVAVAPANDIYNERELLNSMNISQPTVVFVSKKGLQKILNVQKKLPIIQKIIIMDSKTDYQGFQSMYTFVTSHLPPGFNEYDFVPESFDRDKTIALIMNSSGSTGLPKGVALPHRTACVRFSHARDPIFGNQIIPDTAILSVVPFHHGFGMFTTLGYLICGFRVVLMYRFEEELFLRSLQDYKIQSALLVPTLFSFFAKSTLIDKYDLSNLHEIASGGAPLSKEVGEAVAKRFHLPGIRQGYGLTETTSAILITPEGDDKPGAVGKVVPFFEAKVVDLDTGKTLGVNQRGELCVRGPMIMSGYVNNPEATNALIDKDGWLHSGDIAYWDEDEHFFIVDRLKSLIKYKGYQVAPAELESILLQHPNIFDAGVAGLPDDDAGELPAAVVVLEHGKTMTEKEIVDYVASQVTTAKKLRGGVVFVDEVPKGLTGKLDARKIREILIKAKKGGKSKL
# Assay: Counterscreen Assay for Enhancers of SMN2 Splice Variant Expression: Interaction with Luciferase Reporter
# Conditions: purified firefly luciferase, luminescence, 5 min; series mostly up to 40.3 µM; activity change, negative = inhibition: at the top concentration
# Excerpt: NIH Chemical Genomics Center [NCGC] NIH Molecular Libraries Probe Production centers Network [MLPCN] MLPCN Grant: R03 MH084179-01 Assay Submitter (PI): Elliot Androphy NCGC Assay Overview: Spinal muscular atrophy (SMA) is caused by insufficient levels of the survival motor neuron protein SMN. The SMN locus on chromosome 5q13 contains two inverted copies of SMN called SMN1 and SMN2 which are 99% identical at the amino acid level. SMN1 is a fully functional protein and SMN2 skips exon 7 90% of the time. Skipping of exon 7 produces non-functional protein product. 10% of the SMN2 protein includes exon 7 and is fully functional. In the SMA disease state, mutations in the SMN1 locus are the cause of the disease state. Because only 10% of SMN2 is of the fully functional form, it is not sufficient to overcome the deficiency produced by the loss of the SMN1 product. A therapy that either increases the amount of SMN2 product made increases the inclusion of exon 7 has been proposed for the treatment of SMA. We have designed an assay to identify small molecules that can increase the amount of functional SMN2 product by appending a luciferase reporter gene after the native SMN2 gene, such that inclusion of exon 7 in the expressed product places the luciferase sequence in frame, thus generating functional luciferase enzyme. One potential source of false positives in the primary screening assay is stabilization of the reporter luciferase via direct binding. This assay attempts to identify such compounds by screening directly for luciferase activity in the absence of the cellular system.
# NCGC Assay Protocol Summary: The primary screen utilizes a luciferase reporter gene assay, combining the promoter and splicing based cassettes in tandem with the major portion of the native SMN1 cDNA, and then transfected into HEK293 cells. Compounds that modulate luciferase signal presumably modulate expression of […]. In this assay, we utilize purified firefly luciferase in lieu of a cellular reporter to identify compounds interacting directly with luciferase in the primary screen. Sequence, Parameter, Value, Description (1) Reagent, 2.5 uL, Enzyme in buffer (note A) (2) Compound, 23 nL, From stock solutions (3) Time, 5 minutes, Room temp (4) Reagent#2.5 ul, Luciferase detection reagent (note B) (5) Detector, 1 sec integrate, Luminescent read on Viewlux (note C) Sigma enzyme (1 mg) considered to be MW 61,000 diluted in 357 ul assay buffer to 50 uM stock. A - Enzyme and buffer consists of 50 mM Tris-acetate pH 7.6, 10 mM Mg acetate 0.05% BSA, 0.01% Tween and 5 nM firefly luciferase B - Detection reagent = britelite plus diluted 1:10 in PBS C - Viewlux settings were 1 second integration medium sensitivity Keywords: Spinal muscular atrophy, SMA, SMN2, high throughput screening, MLSMR, MLPCN, NIH Roadmap, qHTS and NCGC
Structure (SMILES),Potency,"activity change, negative = inhibition"
Cc1oncc1C(=O)Nc1ccc(C(F)(F)F)cc1,0.891 µM (active),
Nc1ccccc1-c1nnn(CC(=O)N2CCCc3ccccc32)n1,,2.12% [at 48.7 pM] (inactive)
FC(F)(F)c1cccc(-c2nnc(-c3ccccc3)c(N3CCOCC3)n2)c1,,1.02% (inactive)
Cc1ccc(-c2nnc(-c3ccccc3)c(N3CCOCC3)n2)cc1,,-6.15% (inactive)
Cc1ccc(-c2csc(NC(=O)C3CCN(S(=O)(=O)c4cccs4)CC3)n2)cc1,8.91 µM (active),
COc1nc(-c2ccc(Cl)cc2)nnc1C,,-10.2% (inactive)
O=C(Nc1cccnc1)/C(N=Nc1c(Cl)cccc1Cl)=C(\O)c1ccccc1,,-9.05% [at 48.7 pM] (inactive)
CCCSc1nnc2c(n1)OC(c1sccc1C)Nc1ccccc1-2 (centres undefined),14.1 µM (active),
OCCCNc1nc(-c2ccc(Cl)cc2)nnc1-c1ccc(Br)cc1,,-2.17% (inactive)
COc1cccc(NC(=O)CSc2nc3ccccc3nc2N2CCOCC2)c1,,5.12% [at 51 µM] (inactive)
N#C/C(=C\Nc1ccccc1SC(F)(F)F)c1nc(-c2ccc(Cl)cc2)cs1,,19.5% [at 48.7 pM] (inactive)
O=c1[nH]c(=O)n(C2CCCO2)cc1Br (centres undefined),,0.483% (inactive)
CCCCOC(C)n1cc(F)c(=O)[nH]c1=O (centres undefined),,16.9% (inactive)
FC(F)C(F)(F)C1=CC(c2cccs2)=NCCN1,,-4.71% [at 48.7 pM] (inactive)
O=S(=O)(NC1CCCc2ccccc21)c1cnc[nH]1 (centres undefined),,3.43% [at 48.7 pM] (inactive)
O=C(Cc1c(F)cccc1Cl)N1CCN(C(=O)c2ccco2)CC1,,-0.165% [at 48.7 pM] (inactive)
COCCCN1C(=O)C(=O)/C(=C(/O)c2ccc3c(c2)CC(C)O3)C1c1cccnc1 (centres undefined),,4.07% [at 48.7 pM] (inactive)
CC(/C=C/C(=O)NO)=C\[C@@H](C)C(=O)c1ccc(N(C)C)cc1,,8.8% [at 51 µM] (inactive)
Cc1ccc(C(=O)Cn2c3c(sc2=N)CCCC3)cc1,126 nM (active) and 100 nM (active),
O=C(NCCc1cn2ccsc2n1)c1cccs1,,-9.66% [at 48.7 pM] (inactive)
CCOc1ccc2nc(N3CCC(C(=O)N4CCN(c5ccccn5)CC4)CC3)sc2c1,,-20.4% (inactive)
COc1ccc(-c2csc(N3CCC(C(N)=O)(N4CCCCC4)CC3)n2)cc1,,-7.05% (inactive)
CCOC(=O)c1c(-c2cccc(C)c2)csc1NC(=O)c1c(-c2ccccc2)noc1C,,-9.91% [at 48.7 pM] (inactive)
CCC(=O)n1nc(NCc2ccccc2OC)nc1NCc1ccccc1OC,,-6.75% [at 48.7 pM] (inactive)

# From PubChem BioAssay AID1733 (National Center for Advancing Translational Sciences (NCATS), 2009)
